Test results: the supplement of paper PMC10849652
The full data set covers some 8,800 targets. This sample favours those with a hit. About 0.5% of all pairs of compound and target were hits.

Assays:
Assay in all cases: log2 fold change, soluble protein after heating vs DMSO (PISA); higher = thermal stabilisation; K562 lysate, 10 uM; active = over 0.2 and 3.5 SD of the protein, either way, in both replicates (recomputed)
nilotinib = compound: Cc1cn(-c2cc(NC(=O)c3ccc(C)c(Nc4nccc(-c5cccnc5)n4)c3)cc(C(F)(F)F)c2)cn1 [nilotinib]
Summary of the method: (§1)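 The values are log-two fold changes in thermal stability compared with solvent controls and come from duplicates. They were obtained by TMTpro 16plex LC-MS/MS, with channel sums equalised, on the supernatant after 21,000xg for 90 min. That supernatant came from crude K562 extract at 1 mg/mL protein treated with 10 μM compound for 30 min, heated for 3 min across 48°C-58°C, pooled and brought to 0.5% NP-40 at 4°C.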

[1] = compound: Cc1nc(Nc2n[nH]c3c2CN(C(=O)N[C@H](CN(C)C)c2ccccc2)C3(C)C)c2sccc2n1
Summary of the method: as §1

dasatinib = compound: Cc1nc(Nc2ncc(C(=O)Nc3c(C)cccc3Cl)s2)cc(N2CCN(CCO)CC2)n1 [dasatinib]
Summary of the method: as §1

[2] = compound: Cc1ncc(-c2ccnc(Nc3ccc(S(C)(=O)=O)cc3)n2)n1C(C)C
Summary of the method: as §1

[3] = compound: Cn1cc(-c2ccc3c(c2)CCN3C(=O)Cc2cccc(C(F)(F)F)c2)c2c(N)ncnc21
Summary of the method: as §1

quisinostat = compound: Cn1cc(CNCC2CCN(c3ncc(C(=O)NO)cn3)CC2)c2ccccc21 [quisinostat]
Summary of the method: as §1

tipifarnib = compound: Cn1cncc1[C@@](N)(c1ccc(Cl)cc1)c1ccc2c(c1)c(-c1cccc(Cl)c1)cc(=O)n2C [tipifarnib]
Summary of the method: as §1

[4] = compound: NC(=O)Nc1cc(-c2cccc(F)c2)sc1C(=O)N[C@H]1CCCNC1
Summary of the method: as §1

[5] = compound: NC(=O)c1cnc(N[C@@H]2CCCC[C@@H]2N)nc1Nc1cccc(-n2nccn2)c1
Summary of the method: as §1

[6] = compound: NC1(c2ccc(-c3nc4ccn5c(=O)[nH]nc5c4cc3-c3ccccc3)cc2)CCC1
Summary of the method: as §1

[7] = compound: NCC(=O)Nc1ccc(-n2nc(C(F)(F)F)cc2-c2ccc3c(ccc4ccccc43)c2)cc1
Summary of the method: as §1

vorinostat = compound: O=C(CCCCCCC(=O)Nc1ccccc1)NO [vorinostat]
Summary of the method: as §1

silmitasertib = compound: O=C(O)c1ccc2c(c1)nc(Nc1cccc(Cl)c1)c1ccncc12 [silmitasertib]
Summary of the method: as §1

[8] = compound: O=C1NC(=O)C(c2cnc3ccccn23)=C1c1cn2c3c(cc(F)cc13)CN(C(=O)N1CCCCC1)CC2
Summary of the method: as §1

entospletinib = compound: c1cn2cc(-c3ccc4cn[nH]c4c3)nc(Nc3ccc(N4CCOCC4)cc3)c2n1 [entospletinib]
Summary of the method: as §1

Measured: log2 fold change

DTYMK (UniProt P23919)
Sequence of UniProt P23919 (P23919 whole entry, looked up): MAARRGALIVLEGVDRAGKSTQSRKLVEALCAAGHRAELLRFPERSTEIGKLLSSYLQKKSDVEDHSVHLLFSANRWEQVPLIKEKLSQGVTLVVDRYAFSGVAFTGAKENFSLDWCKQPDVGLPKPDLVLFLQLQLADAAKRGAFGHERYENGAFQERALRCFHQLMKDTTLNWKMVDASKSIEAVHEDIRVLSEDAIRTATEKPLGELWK
active: vorinostat -0.294
inactive: nilotinib -0.003 | [1] 0.002 | dasatinib -0.072 | [2] -0.007 | [3] -0.025 | quisinostat -0.009 | tipifarnib 0.017 | [4] 0.045 | [5] -0.024 | [6] -0.007 | [7] -0.022 | silmitasertib 0.071 | [8] -0.023 | entospletinib 0.061

DYNC1I2 isoform 5 (UniProt Q13409)
inactive: nilotinib 0.029 | [1] 0.016 | dasatinib 0.008 | [2] -0.003 | [3] 0.001 | quisinostat 0.023 | tipifarnib -0.011 | [4] -0.014 | [5] -0.008 | [6] -0.01 | [7] 0.009 | vorinostat 0.126 | silmitasertib 0.03 | [8] -0.005 | entospletinib -0.007

ECI2 (UniProt O75521)
inactive: nilotinib 0.085 | [1] -0.013 | dasatinib 0.029 | [2] 0.017 | [3] -0.01 | quisinostat 0.023 | tipifarnib -0.071 | [4] -0.027 | [5] -0.019 | [6] -0.022 | [7] 0.08 | vorinostat 0.146 | silmitasertib 0.022 | entospletinib -0.033
active: [8] 0.284

ESYT2 (UniProt H7BXI1)
active: vorinostat 0.243
inactive: nilotinib 0.016 | [1] -0.017 | dasatinib -0.01 | [2] 0.037 | [3] 0.02 | quisinostat 0.027 | tipifarnib 0.009 | [4] -0.015 | [5] -0.031 | [6] -0.051 | [7] -0.041 | silmitasertib -0.002 | [8] -0.002 | entospletinib 0.019

GGA2 (UniProt Q9UJY4)
Sequence of UniProt Q9UJY4 (Q9UJY4 whole entry, looked up): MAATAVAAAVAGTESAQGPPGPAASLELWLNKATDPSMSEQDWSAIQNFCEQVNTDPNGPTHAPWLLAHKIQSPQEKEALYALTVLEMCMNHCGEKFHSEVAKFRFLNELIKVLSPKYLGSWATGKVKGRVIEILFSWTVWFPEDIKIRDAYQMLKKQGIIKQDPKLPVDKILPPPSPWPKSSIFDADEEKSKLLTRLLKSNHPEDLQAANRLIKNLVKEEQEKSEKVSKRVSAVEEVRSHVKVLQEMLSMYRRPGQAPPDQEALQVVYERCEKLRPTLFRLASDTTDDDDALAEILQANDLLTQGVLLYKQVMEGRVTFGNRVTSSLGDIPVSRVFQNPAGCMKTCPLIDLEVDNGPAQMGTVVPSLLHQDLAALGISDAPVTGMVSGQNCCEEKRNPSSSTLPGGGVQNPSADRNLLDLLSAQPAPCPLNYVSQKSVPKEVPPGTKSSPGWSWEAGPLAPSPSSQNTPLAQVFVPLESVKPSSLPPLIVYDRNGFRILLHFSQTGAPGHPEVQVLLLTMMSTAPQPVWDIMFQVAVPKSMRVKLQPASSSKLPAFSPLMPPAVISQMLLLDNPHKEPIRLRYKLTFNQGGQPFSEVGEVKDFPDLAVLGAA
inactive: nilotinib -0.028 | [1] -0.047 | dasatinib -0.043 | [2] 0 | [3] 0.032 | quisinostat -0.022 | tipifarnib -0.003 | [4] 0.066 | [5] 0.043 | [6] 0.001 | [7] -0.042 | silmitasertib 0.016 | [8] 0.022 | entospletinib -0.026
active: vorinostat -0.313

FAM83A (UniProt Q86UY5)
Sequence of UniProt Q86UY5 (Q86UY5 whole entry, looked up): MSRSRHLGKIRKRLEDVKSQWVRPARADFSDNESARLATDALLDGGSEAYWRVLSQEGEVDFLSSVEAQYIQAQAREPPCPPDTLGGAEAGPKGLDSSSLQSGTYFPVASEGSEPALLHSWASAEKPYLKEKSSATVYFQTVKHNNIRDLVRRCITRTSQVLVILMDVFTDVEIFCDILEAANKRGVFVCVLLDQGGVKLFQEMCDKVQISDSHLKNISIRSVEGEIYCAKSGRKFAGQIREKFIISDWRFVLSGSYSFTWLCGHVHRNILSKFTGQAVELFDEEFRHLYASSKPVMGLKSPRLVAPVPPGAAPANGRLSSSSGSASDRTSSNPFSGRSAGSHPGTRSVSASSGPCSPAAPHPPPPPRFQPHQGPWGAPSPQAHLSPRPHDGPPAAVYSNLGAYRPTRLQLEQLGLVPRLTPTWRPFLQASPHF
active: vorinostat -0.417
inactive: nilotinib -0.007 | [1] -0.069 | dasatinib -0.028 | [2] -0.016 | [3] -0.033 | quisinostat -0.088 | tipifarnib -0.08 | [4] 0.034 | [5] 0.004 | [6] -0.019 | [7] -0.049 | silmitasertib -0.034 | [8] -0.052 | entospletinib -0.002

FYCO1 isoform 4 (UniProt Q9BQS8)
inactive: nilotinib -0.02 | [1] -0.022 | dasatinib 0.011 | [2] 0.016 | [3] 0.031 | quisinostat -0.014 | tipifarnib -0.012 | [4] 0.019 | [5] 0.015 | [6] -0.008 | [7] -0.002 | vorinostat -0.002 | silmitasertib 0.047 | [8] 0.033 | entospletinib -0.002

ECH1 (UniProt Q13011)
inactive: nilotinib -0.008 | [1] -0.019 | dasatinib 0.195 | [2] -0.003 | [3] 0.02 | quisinostat -0.008 | tipifarnib 0.022 | [4] 0.001 | [5] -0.022 | [6] 0.193 | [7] 0.041 | vorinostat 0.081 | silmitasertib -0.026 | [8] -0.052 | entospletinib 0.022

EIF2B4 isoform 2 (UniProt Q9UI10)
Sequence of UniProt Q9UI10 (Q9UI10 whole entry, looked up): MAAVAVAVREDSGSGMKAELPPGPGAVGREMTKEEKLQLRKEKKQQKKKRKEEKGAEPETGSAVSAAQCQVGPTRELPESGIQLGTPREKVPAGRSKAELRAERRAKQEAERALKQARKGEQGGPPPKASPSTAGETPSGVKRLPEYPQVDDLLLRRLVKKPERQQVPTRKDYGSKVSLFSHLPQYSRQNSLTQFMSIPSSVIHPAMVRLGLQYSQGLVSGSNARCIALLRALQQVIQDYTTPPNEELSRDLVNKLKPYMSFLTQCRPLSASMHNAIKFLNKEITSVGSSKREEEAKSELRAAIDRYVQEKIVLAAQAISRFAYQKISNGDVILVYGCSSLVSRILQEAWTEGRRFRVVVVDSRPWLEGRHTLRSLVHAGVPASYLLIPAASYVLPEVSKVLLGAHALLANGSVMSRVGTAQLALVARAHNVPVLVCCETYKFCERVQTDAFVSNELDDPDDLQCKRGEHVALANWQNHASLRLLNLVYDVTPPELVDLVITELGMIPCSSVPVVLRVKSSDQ
inactive: nilotinib -0.002 | [1] 0.004 | dasatinib -0.022 | [2] 0.003 | [3] 0.011 | quisinostat 0 | tipifarnib 0.037 | [4] 0.074 | [5] -0.003 | [6] 0.002 | [7] 0.023 | vorinostat -0.209 | silmitasertib 0.013 | [8] -0.002 | entospletinib 0.012

FTSJ1 (UniProt Q9UET6)
Sequence of UniProt Q9UET6 (Q9UET6 whole entry, looked up): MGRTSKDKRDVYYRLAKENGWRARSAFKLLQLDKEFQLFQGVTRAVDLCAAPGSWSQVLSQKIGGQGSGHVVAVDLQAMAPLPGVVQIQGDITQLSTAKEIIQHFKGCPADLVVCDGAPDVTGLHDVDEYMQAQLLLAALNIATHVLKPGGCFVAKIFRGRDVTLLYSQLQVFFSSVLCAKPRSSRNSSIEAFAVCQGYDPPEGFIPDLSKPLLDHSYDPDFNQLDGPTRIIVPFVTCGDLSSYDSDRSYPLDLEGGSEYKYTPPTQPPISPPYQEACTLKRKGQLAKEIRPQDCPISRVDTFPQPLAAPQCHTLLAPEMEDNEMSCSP
active: vorinostat -0.326
inactive: nilotinib -0.013 | [1] -0.039 | dasatinib -0.016 | [2] -0.007 | [3] -0.007 | quisinostat -0.032 | tipifarnib -0.054 | [4] 0.035 | [5] -0.001 | [6] 0.029 | [7] -0.024 | silmitasertib 0.024 | [8] 0.009 | entospletinib 0.05

DST (UniProt Q03001)
inactive: nilotinib -0.002 | [1] -0.035 | dasatinib -0.023 | [2] 0.045 | [3] -0.06 | quisinostat -0.118 | tipifarnib 0.069 | [4] 0.022 | [5] 0.027 | [6] -0.107 | [7] 0.262 | vorinostat -0.035 | silmitasertib -0.02 | [8] 0.01 | entospletinib -0.03

EEF1AKNMT (UniProt Q8N6R0)
Sequence of UniProt Q8N6R0 (Q8N6R0 whole entry, looked up): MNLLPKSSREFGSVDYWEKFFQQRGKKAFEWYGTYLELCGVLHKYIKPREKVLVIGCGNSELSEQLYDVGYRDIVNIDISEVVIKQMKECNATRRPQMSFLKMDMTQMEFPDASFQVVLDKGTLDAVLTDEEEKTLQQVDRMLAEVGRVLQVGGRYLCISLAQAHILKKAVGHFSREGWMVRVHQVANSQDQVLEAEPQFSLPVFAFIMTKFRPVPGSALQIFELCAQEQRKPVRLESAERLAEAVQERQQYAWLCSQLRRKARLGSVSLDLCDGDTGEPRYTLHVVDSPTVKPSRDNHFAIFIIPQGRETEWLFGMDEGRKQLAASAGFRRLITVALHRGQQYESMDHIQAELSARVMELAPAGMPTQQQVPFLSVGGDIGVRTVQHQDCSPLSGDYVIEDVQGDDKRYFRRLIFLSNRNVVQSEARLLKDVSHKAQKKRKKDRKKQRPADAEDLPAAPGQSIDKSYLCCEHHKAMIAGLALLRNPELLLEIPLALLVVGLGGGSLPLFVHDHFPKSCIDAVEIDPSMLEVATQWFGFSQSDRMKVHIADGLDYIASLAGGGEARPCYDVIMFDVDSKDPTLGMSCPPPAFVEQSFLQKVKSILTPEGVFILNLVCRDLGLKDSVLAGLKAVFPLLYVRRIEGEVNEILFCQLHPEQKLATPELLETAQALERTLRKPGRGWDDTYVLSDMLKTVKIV
active: vorinostat -0.414
inactive: nilotinib 0.006 | [1] -0.008 | dasatinib -0.044 | [2] -0.011 | [3] 0.043 | quisinostat -0.093 | tipifarnib -0.003 | [4] 0.045 | [5] -0.013 | [6] 0.01 | [7] -0.004 | silmitasertib 0.076 | [8] -0.005 | entospletinib 0.026

EIF2B4 (UniProt Q9UI10)
inactive: nilotinib 0.053 | [1] -0.005 | dasatinib 0.014 | [2] 0.033 | [3] -0.022 | quisinostat 0.02 | tipifarnib 0.016 | [4] 0.022 | [5] 0.039 | [6] -0.021 | [7] 0.028 | vorinostat -0.135 | silmitasertib 0.013 | [8] -0.006 | entospletinib -0.05

EWSR1 isoform 5 (UniProt Q01844)
active: nilotinib -0.766
inactive: [1] 0.019 | dasatinib 0.004 | [2] 0.036 | [3] -0.049 | quisinostat -0.025 | tipifarnib 0.082 | [4] 0.013 | [5] -0.002 | [6] 0.024 | [7] 0.027 | vorinostat 0.036 | silmitasertib -0.034 | [8] 0.006 | entospletinib 0.014

FTSJ3 (UniProt Q8IY81)
Sequence of UniProt Q8IY81 (Q8IY81 whole entry, looked up): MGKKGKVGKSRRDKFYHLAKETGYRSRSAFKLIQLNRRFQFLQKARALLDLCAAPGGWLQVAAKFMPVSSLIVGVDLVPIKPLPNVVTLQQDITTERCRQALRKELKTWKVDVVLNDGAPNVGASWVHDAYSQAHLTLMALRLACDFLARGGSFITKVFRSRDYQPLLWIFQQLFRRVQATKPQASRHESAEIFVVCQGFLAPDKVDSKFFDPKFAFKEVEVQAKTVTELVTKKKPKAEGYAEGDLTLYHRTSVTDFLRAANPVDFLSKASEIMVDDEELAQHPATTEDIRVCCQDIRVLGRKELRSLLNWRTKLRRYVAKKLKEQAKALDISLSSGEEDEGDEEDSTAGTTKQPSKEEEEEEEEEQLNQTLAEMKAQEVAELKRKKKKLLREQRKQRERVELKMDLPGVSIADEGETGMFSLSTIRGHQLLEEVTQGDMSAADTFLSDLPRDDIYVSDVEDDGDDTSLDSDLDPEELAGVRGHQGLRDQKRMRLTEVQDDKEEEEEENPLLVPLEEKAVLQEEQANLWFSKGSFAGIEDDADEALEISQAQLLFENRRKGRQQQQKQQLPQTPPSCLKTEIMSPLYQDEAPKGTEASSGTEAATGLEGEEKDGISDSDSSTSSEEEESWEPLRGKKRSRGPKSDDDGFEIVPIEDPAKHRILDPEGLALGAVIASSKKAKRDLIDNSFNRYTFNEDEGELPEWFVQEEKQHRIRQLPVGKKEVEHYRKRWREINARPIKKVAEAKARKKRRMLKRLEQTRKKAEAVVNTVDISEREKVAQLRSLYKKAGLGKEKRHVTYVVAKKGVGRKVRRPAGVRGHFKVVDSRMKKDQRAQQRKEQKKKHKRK
inactive: nilotinib 0.001 | [1] -0.025 | dasatinib 0.021 | [2] 0.016 | [3] -0.001 | quisinostat 0.066 | tipifarnib -0.046 | [4] 0.047 | [5] 0.033 | [6] -0.015 | [7] -0.034 | vorinostat 0.068 | silmitasertib 0.017 | [8] 0.012 | entospletinib -0.043

EIF2AK2 (UniProt P19525)
Sequence of UniProt P19525 (P19525 whole entry, looked up): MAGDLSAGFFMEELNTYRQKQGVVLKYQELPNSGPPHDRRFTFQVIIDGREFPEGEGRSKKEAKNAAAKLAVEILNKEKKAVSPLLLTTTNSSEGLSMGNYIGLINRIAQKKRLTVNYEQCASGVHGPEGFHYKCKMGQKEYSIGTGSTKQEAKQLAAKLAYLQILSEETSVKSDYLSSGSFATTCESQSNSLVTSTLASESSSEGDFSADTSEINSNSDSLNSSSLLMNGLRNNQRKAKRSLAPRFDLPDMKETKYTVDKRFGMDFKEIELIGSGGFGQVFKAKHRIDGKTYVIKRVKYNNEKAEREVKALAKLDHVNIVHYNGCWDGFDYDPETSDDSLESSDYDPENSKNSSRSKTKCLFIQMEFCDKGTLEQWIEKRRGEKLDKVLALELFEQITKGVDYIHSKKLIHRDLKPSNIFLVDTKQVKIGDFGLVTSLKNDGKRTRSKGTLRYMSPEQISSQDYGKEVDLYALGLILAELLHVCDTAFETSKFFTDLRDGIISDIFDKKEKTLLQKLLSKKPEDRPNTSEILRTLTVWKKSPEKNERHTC
inactive: nilotinib -0.014 | [1] 0.043 | dasatinib 0.122 | [2] 0.01 | [3] 0.056 | quisinostat -0.087 | tipifarnib -0.032 | [4] 0.045 | [5] -0.013 | [6] -0.054 | [7] 0.021 | silmitasertib 0.038 | [8] -0.017 | entospletinib 0.068
active: vorinostat -0.415

FIBP (UniProt O43427)
inactive: nilotinib -0.001 | [1] 0.036 | dasatinib 0.013 | [2] -0.024 | [3] -0.043 | quisinostat 0.019 | tipifarnib -0.037 | [4] 0.024 | [5] 0 | [6] 0 | [7] -0.049 | vorinostat -0.006 | silmitasertib 0.119 | [8] -0.02 | entospletinib -0.049

ENSA isoform 3 (UniProt O43768)
inactive: nilotinib -0.022 | [1] -0.011 | dasatinib 0.07 | [2] 0.013 | [3] -0.002 | quisinostat 0.051 | tipifarnib -0.002 | [4] -0.025 | [5] -0.029 | [6] 0.021 | [7] -0.029 | vorinostat 0.144 | silmitasertib -0.019 | [8] 0.003 | entospletinib -0.014

EIF2B5 (UniProt Q13144)
Sequence of UniProt Q13144 (Q13144 whole entry, looked up): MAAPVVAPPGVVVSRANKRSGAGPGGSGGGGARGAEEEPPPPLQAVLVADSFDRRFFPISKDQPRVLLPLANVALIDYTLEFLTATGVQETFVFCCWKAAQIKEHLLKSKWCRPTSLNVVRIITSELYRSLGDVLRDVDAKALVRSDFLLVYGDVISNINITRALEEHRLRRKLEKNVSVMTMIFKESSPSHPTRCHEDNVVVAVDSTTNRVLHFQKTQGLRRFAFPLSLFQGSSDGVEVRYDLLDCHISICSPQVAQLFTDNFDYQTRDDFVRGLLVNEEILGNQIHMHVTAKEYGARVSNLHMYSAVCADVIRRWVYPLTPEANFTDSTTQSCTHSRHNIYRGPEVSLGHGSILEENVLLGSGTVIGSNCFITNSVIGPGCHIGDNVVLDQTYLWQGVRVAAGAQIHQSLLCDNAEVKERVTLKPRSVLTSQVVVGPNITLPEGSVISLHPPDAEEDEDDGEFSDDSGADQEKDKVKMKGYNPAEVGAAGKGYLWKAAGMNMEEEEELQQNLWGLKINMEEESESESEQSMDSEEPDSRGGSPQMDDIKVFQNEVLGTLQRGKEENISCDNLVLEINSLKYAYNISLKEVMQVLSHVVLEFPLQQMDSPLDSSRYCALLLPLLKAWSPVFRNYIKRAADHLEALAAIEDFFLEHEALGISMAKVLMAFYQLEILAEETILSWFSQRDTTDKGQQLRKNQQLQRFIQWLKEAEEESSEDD
inactive: nilotinib -0.004 | [1] 0.037 | dasatinib -0.015 | [2] 0.008 | [3] 0.01 | quisinostat -0.002 | tipifarnib -0.006 | [4] 0.038 | [5] -0.01 | [6] -0.011 | [7] 0.013 | silmitasertib -0.009 | [8] -0.029 | entospletinib 0.013
active: vorinostat -0.227

GALK1 isoform 2 (UniProt P51570)
active: vorinostat -0.338
inactive: nilotinib 0.01 | [1] -0.018 | dasatinib -0.024 | [2] -0.014 | [3] 0.03 | quisinostat -0.051 | tipifarnib 0.002 | [4] 0.04 | [5] -0.033 | [6] -0.006 | [7] -0.017 | silmitasertib 0.063 | [8] 0.023 | entospletinib -0.088

FAM98A (UniProt Q8NCA5)
active: vorinostat -0.558
inactive: nilotinib -0.045 | [1] 0.034 | dasatinib -0.034 | [2] 0.018 | [3] -0.022 | quisinostat -0.042 | tipifarnib 0.009 | [4] -0.004 | [5] -0.028 | [6] -0.014 | [7] 0.027 | silmitasertib 0.005 | [8] 0.01 | entospletinib 0.006
